The values below come from PubChem BioAssay (Tox21).

Each structure is given as a SMILES string. Results filed as inconclusive are left out. Entries that show only a call come without a potency. The source made the active and inactive calls. The call rests on the fitted dose curve; in most records, active means well fitted activation curve with a large enough effect; inconclusive means small, poorly fitted or top-dose-only effect; inactive means flat fitted curve, though single readings scatter.
Potency means the concentration at half of the fitted maximal effect.

The nature of the test: qHTS assay to identify small molecule phospholipidosis (PLD) inducers (AID 1259344). To be noted: HepG2 phospholipidosis, LipidTOX Red imaging, 24 h; series mostly up to 38.3 µM. The essentials:
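Phospholipidosis is scored by imaging LipidTOX-stained pits in HepG2 cells exposed to compound for 24 h at 37 C; pit counts and integrated intensities per well and per cell serve as outputs.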
A general note: Quantitative high-throughput screening tests each substance at several concentrations.
In the case of `O=C(O)C1=C(CSc2nnnn2CS(=O)(=O)O)CS[C@@H]2[C@H](NC(=O)[C@H](O)c3ccccc3)C(=O)N12`, the Potency result was “inactive”.

Take `CCOc1ccc(N=Nc2ccc(N)cc2N)cc1`: the Potency entry is “inactive”. `O=C(O)[C@H]1/C(=C/CO)O[C@@H]2CC(=O)N21`: the Potency result was “inactive”.

For `CNCC(O)c1ccc(OC(=O)C(C)(C)C)c(OC(=O)C(C)(C)C)c1` (configuration not stated), the Potency entry was “inactive”. `COc1cc(-c2ccc(-[n+]3nc(-c4ccccc4)nn3-c3ccc([N+](=O)[O-])cc3)c(OC)c2)ccc1-[n+]1nc(-c2ccccc2)nn1-c1ccc([N+](=O)[O-])cc1`: the Potency result was “inactive”. In the case of `CCOC(=O)O[C@]1(C(=O)COC(=O)CC)CC[C@H]2[C@@H]3CCC4=CC(=O)C=C[C@]4(C)[C@H]3[C@@H](O)C[C@@]21C` it was “inactive”; in that of `CC[C@H](C)[C@@H]1NC(=O)[C@H](Cc2ccc(O)cc2)NC(=O)[C@@H](N)CSSC[C@@H](C(=O)N2CCC[C@H]2C(=O)N[C@@H](CC(C)C)C(=O)NCC(N)=O)NC(=O)[C@H](CC(N)=O)NC(=O)[C@H](CCC(N)=O)NC1=O`, “inactive”. With `NS(=O)(=O)c1cc2c(cc1Cl)NC(Cc1ccccc1)NS2(=O)=O` (configuration not stated), the Potency result was “inactive”. For the compound `C[N+]1(C)[C@@H]2CC(OC(=O)C(O)(c3cccs3)c3cccs3)C[C@H]1[C@@H]1O[C@@H]12` (some centres not stated), the Potency result was “inactive”. With `CC(C)[C@@H]1CC[C@@H](C)C[C@H]1OC(=O)c1ccccc1O`, the Potency entry is “inactive”. For the compound `CC(C)[C@@H](N)C(=O)O`, the Potency entry is “inactive”.

On to `CC(C)(C)CC(C)(C)c1cc(Cc2cc(C(C)(C)CC(C)(C)C)cc(-n3nc4ccccc4n3)c2O)c(O)c(-n2nc3ccccc3n2)c1`, for which the Potency entry was “inactive”. In the case of `COc1ccc(C[C@H](C)NC[C@@H](O)c2ccc(O)c(NC=O)c2)cc1` it was “inactive”.

As for `CCCCCCCCCCCCCCCC(=O)OCC(COC(=O)CCCCCCCCCCCCCCC)OC(=O)CCCCCCCCCCCCCCC`, the Potency result is “inactive”. Regarding `CCOC(=O)[C@H](CS)NCCN[C@@H](CS)C(=O)OCC`, the Potency result is “inactive”. Turning to `CCN(CC)CCOCCOC(=O)C(CC)(CC)c1ccccc1`, the Potency was 10 µM (active). In the case of `CC(=O)N(CC(C)C(=O)O)c1c(I)cc(I)c(N)c1I` (configuration not stated), the Potency result was “inactive”. For `O=C(O)c1ccc(NC(=O)[C@H](Cc2ccc(O)cc2)NC(=O)c2ccccc2)cc1` the value was “inactive”. `Clc1cc(Cl)c(OCC#CI)cc1Cl`: the Potency result was “inactive”. In the case of `CC(=O)Nc1ccc(OC(=O)c2ccccc2O)cc1` it was “inactive”; in that of `FC(F)(F)C(F)(F)C(F)(F)C(F)(F)C(F)(F)C(F)(F)F`, “inactive”.

For `O=C(OC[C@H]1O[C@](O)(COC(=O)c2cccnc2)[C@@H](OC(=O)c2cccnc2)[C@@H]1OC(=O)c1cccnc1)c1cccnc1`, the Potency entry is “inactive”. Consider `CCC(Cc1c(I)cc(I)c(O)c1I)C(=O)O` (configuration not stated), for which the Potency entry was “inactive”. On to `CCCCCCCCCCCCOCCCN`, for which the Potency result was “inactive”. Take `C=CCOc1ccc(CC(=O)O)cc1Cl`: the Potency result is “inactive”. Take `O=P(O)(O)OC[C@H]1O[C@](O)(COP(=O)(O)O)[C@@H](O)[C@@H]1O`: the Potency entry was “inactive”. Take `CC(=O)O[C@]1(C(C)=O)CC[C@H]2[C@@H]3CCC4=CC(=O)CC[C@]4(C)[C@@]3(F)[C@@H](O)C[C@@]21C`: the Potency entry is “inactive”. Regarding `CCN(CC)CCC(=O)N1c2ccccc2Sc2ccc(C(F)(F)F)cc21`, the Potency result is “inactive”.

For the compound `CCCCC(=O)N(Cc1ccc(-c2ccccc2-c2nn[nH]n2)cc1)[C@@H](C(=O)O)C(C)C`, the Potency result was “inactive”. Turning to `CN=C1C=CC(=C(c2ccc(N(C)C)cc2)c2ccc(N(C)C)cc2)C=C1`, the Potency result is “inactive”. In the case of `CCCCCCCCCCCC(=O)N(CCO)CCO` it was “inactive”; in that of `O=C(O)c1cc(N=Nc2ccc(O)c(C(=O)O)c2)ccc1O`, “inactive”.
